Test results reported in the supplement of paper PMC11732987, “Enantioselective OTUD7B fragment discovery through chemoproteomics screening and high-throughput optimisation” (Communications Chemistry, 2025).

Assays:
Experiment in all cases: log2 ratio of Biotin-Ahx-Ub-VS probe labelling (fragment/DMSO); higher = less target engagement (more negative = stronger competition), active = hit call of the paper (q ≤ 0.05, log2 ratio ≤ -1)
Settings in all cases: compound concentration: 200 uM; treatment time: 3 h
USP34 = USP34 (UniProt Q70CQ2)
Sequence of USP34 (Q70CQ2 whole entry, the tested form may be a part): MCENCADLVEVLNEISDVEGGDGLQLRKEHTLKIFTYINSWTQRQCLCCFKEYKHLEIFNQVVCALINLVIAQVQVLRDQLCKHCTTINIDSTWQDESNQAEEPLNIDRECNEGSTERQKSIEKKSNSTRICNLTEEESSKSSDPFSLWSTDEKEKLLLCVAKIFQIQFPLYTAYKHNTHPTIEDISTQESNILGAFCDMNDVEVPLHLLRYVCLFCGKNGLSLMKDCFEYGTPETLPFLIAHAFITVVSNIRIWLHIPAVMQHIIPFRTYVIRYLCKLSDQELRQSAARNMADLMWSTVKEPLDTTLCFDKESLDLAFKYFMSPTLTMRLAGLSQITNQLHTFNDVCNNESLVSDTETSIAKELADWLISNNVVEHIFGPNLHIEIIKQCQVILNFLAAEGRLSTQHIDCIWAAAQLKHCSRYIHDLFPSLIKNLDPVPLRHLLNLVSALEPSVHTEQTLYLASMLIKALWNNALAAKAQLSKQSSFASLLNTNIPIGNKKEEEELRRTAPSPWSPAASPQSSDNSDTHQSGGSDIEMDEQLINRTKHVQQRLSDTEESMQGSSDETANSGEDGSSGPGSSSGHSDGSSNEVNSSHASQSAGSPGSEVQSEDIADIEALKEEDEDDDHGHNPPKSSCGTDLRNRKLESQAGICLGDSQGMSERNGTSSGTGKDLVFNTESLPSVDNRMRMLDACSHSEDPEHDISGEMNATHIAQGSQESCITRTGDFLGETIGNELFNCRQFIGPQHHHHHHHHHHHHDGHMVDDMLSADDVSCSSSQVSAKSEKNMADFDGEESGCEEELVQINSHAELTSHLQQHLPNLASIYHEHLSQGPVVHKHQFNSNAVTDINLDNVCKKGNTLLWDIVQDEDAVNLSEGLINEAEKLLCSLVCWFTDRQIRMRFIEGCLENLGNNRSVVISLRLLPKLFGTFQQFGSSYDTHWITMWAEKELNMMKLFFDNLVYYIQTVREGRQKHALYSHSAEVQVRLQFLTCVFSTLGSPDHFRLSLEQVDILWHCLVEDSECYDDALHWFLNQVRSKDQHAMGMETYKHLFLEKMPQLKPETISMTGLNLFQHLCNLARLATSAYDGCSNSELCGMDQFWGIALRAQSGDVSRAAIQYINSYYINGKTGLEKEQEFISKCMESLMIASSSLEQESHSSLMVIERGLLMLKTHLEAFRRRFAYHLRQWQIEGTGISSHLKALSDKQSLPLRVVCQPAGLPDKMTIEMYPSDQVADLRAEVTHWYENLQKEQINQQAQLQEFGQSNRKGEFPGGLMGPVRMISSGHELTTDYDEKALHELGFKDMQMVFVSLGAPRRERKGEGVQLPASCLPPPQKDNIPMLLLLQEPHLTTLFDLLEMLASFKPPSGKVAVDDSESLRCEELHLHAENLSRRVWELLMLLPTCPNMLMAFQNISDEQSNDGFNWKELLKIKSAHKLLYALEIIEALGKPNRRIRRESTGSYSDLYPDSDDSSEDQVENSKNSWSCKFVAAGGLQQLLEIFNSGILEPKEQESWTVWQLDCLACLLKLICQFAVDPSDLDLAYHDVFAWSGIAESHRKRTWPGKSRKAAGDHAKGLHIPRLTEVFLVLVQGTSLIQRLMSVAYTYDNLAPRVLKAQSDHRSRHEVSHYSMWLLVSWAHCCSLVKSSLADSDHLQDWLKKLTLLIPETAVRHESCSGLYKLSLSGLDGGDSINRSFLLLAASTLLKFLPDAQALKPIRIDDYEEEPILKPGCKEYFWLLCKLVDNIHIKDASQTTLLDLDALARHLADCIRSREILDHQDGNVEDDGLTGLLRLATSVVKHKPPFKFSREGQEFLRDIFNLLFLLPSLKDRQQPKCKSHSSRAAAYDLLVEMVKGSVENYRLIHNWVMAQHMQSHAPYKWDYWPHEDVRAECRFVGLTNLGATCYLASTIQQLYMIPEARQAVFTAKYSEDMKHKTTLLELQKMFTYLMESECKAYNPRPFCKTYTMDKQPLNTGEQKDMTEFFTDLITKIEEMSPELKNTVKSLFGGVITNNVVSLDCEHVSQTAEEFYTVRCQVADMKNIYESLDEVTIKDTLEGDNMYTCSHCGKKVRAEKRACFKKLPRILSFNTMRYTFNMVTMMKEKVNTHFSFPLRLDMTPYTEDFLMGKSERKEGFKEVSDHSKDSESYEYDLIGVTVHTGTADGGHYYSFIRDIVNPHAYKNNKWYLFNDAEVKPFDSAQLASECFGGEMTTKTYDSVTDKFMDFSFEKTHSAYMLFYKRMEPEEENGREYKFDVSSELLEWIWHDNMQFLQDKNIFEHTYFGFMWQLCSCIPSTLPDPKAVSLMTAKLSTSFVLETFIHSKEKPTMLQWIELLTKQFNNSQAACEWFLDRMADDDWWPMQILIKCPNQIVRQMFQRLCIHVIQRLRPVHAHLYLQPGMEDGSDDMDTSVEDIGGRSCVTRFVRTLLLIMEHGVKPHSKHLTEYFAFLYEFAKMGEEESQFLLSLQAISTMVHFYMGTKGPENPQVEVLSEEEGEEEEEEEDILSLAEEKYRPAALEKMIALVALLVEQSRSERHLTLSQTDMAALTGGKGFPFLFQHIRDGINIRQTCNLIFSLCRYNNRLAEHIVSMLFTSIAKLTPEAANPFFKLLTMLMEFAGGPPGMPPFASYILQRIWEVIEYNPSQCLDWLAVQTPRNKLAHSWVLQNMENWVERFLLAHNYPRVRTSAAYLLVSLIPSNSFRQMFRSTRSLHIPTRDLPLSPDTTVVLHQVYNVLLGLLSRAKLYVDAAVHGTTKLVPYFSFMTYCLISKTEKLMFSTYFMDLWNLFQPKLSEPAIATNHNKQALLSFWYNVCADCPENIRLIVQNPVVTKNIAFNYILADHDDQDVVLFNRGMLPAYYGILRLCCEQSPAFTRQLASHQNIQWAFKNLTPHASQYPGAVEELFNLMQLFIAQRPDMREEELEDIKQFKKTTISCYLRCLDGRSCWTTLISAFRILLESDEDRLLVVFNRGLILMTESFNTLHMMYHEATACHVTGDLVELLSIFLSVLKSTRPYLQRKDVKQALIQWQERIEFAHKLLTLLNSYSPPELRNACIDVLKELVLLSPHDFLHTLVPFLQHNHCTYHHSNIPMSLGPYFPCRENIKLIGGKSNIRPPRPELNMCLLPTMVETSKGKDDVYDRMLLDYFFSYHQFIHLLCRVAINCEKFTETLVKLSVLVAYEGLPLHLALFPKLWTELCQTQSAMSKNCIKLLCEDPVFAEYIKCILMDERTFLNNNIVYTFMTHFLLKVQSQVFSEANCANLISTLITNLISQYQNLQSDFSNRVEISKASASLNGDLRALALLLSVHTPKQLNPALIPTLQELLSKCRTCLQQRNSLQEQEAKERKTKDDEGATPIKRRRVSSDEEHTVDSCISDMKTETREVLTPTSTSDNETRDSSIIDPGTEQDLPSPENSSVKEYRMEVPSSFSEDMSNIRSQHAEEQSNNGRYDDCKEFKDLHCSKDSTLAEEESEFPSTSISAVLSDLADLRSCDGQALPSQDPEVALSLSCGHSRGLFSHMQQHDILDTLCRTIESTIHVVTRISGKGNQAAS
Procedure, shortened: (§1)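 HEK293T lysate (495 µg per sample, in Tris/CHAPS/IGEPAL buffer with protease inhibitors) was treated in triplicate with fragment at 200 µM or with DMSO for 3 h. It was then treated with Biotin-Ahx-Ub-VS (0.5 µM final) for 1 h. Labelled DUBs were NeutrAvidin-enriched, digested with LysC and trypsin, and run by diaPASEF LC-MS/MS. Spectronaut label-free quantities were global-median-normalised. Values are average log2 ratios fragment/DMSO by unpaired t-test, using proteins with ≥2 unique peptides.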

USP36 = target: T1, USP36 (UniProt Q9P275)
T1 sequence (whole entry): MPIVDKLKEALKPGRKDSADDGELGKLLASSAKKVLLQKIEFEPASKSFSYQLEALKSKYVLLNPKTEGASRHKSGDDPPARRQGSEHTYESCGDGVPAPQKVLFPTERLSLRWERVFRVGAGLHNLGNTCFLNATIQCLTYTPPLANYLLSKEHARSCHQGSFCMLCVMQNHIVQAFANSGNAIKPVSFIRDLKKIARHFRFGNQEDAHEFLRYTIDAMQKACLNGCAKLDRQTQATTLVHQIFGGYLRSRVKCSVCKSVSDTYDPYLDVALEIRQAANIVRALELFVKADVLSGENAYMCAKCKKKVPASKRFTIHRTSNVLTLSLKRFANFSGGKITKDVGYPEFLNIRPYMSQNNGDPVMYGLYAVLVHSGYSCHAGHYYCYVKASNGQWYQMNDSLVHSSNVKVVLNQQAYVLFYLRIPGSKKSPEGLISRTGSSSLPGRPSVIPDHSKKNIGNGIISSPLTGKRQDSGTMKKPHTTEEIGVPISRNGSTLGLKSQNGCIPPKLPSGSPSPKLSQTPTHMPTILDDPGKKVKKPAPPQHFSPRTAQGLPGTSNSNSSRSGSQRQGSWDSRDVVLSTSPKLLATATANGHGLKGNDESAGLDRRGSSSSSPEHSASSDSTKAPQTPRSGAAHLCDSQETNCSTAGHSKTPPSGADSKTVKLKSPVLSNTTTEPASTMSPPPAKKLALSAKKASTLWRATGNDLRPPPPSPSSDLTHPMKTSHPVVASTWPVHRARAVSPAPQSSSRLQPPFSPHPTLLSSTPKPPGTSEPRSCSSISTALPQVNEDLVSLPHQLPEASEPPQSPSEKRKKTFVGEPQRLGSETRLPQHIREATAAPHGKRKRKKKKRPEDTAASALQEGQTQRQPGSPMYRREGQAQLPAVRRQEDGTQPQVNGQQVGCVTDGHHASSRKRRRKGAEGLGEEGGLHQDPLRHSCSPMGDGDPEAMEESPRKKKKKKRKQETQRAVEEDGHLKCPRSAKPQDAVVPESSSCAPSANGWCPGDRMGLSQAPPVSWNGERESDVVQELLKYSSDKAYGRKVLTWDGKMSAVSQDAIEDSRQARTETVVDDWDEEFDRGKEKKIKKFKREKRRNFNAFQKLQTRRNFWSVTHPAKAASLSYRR
Procedure, shortened: as §1

USP38 = target: T2, USP38 (UniProt Q8NB14)
T2 sequence (whole entry): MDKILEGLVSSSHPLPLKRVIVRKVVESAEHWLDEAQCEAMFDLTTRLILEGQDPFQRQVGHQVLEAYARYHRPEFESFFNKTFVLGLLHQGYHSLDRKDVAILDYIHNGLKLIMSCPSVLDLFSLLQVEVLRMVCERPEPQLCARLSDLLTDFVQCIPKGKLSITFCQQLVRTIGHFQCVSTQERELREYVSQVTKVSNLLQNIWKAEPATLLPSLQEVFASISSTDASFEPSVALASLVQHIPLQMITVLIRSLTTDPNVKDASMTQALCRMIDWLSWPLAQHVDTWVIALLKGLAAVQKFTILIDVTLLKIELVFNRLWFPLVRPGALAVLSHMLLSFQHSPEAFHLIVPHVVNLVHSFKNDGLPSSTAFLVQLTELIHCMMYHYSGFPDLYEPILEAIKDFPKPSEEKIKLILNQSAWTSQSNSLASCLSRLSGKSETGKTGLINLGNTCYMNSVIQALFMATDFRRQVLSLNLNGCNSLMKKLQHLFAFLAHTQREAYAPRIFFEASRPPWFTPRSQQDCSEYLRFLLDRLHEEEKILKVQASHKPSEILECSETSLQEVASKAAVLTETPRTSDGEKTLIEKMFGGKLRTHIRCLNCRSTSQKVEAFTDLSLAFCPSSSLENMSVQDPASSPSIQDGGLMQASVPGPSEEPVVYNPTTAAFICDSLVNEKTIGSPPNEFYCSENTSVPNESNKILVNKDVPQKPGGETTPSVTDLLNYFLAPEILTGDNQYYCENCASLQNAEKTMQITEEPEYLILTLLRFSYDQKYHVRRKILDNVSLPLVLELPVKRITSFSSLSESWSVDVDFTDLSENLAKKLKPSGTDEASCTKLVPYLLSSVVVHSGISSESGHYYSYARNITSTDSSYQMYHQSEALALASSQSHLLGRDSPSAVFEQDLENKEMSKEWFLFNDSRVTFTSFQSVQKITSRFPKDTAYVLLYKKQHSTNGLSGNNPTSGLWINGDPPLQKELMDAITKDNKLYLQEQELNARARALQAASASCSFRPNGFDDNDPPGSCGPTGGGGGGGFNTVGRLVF
Procedure, shortened: as §1

USP39 = target: T3, USP39 (UniProt Q53GS9)
T3 sequence (whole entry): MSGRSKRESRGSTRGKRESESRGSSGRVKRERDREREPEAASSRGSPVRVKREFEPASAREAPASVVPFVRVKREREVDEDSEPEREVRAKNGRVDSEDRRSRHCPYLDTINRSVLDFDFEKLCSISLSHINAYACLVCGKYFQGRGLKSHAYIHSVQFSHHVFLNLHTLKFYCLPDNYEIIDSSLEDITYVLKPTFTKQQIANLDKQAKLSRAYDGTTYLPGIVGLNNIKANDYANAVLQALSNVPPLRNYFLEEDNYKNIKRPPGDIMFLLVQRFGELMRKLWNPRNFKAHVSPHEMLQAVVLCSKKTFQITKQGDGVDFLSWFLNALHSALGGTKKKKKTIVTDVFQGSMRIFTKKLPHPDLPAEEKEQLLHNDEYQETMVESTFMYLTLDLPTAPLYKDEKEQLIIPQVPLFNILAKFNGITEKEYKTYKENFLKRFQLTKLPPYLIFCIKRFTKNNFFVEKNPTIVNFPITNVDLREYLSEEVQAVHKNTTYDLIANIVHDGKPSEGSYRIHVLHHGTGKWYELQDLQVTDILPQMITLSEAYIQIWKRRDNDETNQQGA
Procedure, shortened: as §1

USP4 = target: T4, USP4 (UniProt Q13107)
T4 sequence (whole entry): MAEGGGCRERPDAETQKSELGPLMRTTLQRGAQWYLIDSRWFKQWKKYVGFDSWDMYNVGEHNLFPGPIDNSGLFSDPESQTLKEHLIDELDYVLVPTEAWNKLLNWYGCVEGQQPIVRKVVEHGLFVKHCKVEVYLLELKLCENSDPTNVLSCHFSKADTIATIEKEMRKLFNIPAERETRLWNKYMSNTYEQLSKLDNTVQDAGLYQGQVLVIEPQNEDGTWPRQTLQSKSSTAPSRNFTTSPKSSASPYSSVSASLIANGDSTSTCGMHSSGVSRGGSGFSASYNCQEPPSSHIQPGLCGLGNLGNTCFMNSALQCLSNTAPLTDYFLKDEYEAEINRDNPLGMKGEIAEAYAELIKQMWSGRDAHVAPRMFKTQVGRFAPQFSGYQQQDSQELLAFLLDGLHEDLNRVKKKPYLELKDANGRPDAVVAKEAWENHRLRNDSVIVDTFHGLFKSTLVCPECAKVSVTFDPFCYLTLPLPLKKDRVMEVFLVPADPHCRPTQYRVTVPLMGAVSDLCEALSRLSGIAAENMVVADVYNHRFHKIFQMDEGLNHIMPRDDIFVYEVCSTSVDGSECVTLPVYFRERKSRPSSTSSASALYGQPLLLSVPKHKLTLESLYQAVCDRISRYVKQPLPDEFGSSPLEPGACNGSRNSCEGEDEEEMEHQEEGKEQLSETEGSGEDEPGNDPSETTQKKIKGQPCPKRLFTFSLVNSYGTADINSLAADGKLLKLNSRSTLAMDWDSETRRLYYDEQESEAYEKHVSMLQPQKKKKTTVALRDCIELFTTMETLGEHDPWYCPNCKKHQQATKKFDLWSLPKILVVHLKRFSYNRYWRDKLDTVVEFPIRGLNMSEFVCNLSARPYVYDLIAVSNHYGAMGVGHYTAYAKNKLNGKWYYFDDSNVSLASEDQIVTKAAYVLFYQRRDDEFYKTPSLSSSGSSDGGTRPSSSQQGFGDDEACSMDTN
Procedure, shortened: as §1

Measured: log2 ratio of Biotin-Ahx-Ub-VS probe labelling

O=C(CCl)N1CC2(CCOCC2)C1
inactive: USP34 -0.0656 | USP36 -0.243 | USP38 0.103 | USP39 0.364 | USP4 -0.0394
